Hits are enriched below; roughly 2.8% of the tested compounds scored in any of these assays.
S16 F2sN tox – toxic to S16 Pmp22-F2sN Schwann cells; S16 Pmp22-F2sN Schwann cells viability, CellTiter-Glo, 24 h; Potency, µM (highest dose often 57.5 µM), most hits filed as cytotoxic; hit rate 0.48% among 43,000; further: nearly all actives have a fitted effect of over 65% in size
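Rat S16 Schwann reporter line, 24 h treatment with library compounds delivered at 23 nL per well. Cell viability by CellTiter-Glo luminescence.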
mTORC1 inh – inhibitors of mTORC1 signaling in Tsc2-/- p53-/- MEF cells | Tsc2-/- p53-/- MEF, phospho-rpS6 immunofluorescence/PI, 24 h | hit rate 0.78% among 44,000 | Potency, µM (titrated, usually from 38.3 µM), actives largely listed as inhibitors; further: nearly all actives have a fitted effect of over 50% in size
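Read-out: phospho-S6 Alexa-488 intensity over PI intensity per well, scored as % active cells using thresholds from rapamycin (7.5 nM) and DMSO controls. Tsc2-/-, p53-/- MEFs exposed to compound for 24 h; PI cell count recorded as viability.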
PMP22 txn – PMP22 gene transcription modulation; S16 Pmp22-F2sN Schwann cells (luciferase reporters placed in the Pmp22 gene), FLuc/NLuc coincidence luminescence, 24 h; Potency, µM (highest dose often 57.5 µM), most hits filed as inhibitors; hit rate 2% among 43,000; AID 1508649; active means clear falling dose curves in both reporters; inconclusive means both reporters move, but less clearly or upward; inactive means either reporter flat; the % is the NLuc reporter signal
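Rat S16 Pmp22-F2sN cells, 500-1,000/well in phenol red-free DMEM + 10% FBS, compound-treated 24 h (37C, 5% CO2). Luminescence: FLuc read, Stop&Glo added, NLuc read.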
GALC G270D up – enhancers of human galactocerebrosidase G270D mutant activity in cells; Potency, µM (doses to about 57.5 µM), hits mostly activators; 145M-Twi-hGALC-G270D cells (Twitcher mouse brain line with human GALC G270D), HMU-beta-Gal fluorescence, 48 h; AID 1159614; hit rate 0.1% among 45,000; P54803; further: nearly all actives have a fitted effect of over 65% in size
Target sequence (P54803 whole entry G286D): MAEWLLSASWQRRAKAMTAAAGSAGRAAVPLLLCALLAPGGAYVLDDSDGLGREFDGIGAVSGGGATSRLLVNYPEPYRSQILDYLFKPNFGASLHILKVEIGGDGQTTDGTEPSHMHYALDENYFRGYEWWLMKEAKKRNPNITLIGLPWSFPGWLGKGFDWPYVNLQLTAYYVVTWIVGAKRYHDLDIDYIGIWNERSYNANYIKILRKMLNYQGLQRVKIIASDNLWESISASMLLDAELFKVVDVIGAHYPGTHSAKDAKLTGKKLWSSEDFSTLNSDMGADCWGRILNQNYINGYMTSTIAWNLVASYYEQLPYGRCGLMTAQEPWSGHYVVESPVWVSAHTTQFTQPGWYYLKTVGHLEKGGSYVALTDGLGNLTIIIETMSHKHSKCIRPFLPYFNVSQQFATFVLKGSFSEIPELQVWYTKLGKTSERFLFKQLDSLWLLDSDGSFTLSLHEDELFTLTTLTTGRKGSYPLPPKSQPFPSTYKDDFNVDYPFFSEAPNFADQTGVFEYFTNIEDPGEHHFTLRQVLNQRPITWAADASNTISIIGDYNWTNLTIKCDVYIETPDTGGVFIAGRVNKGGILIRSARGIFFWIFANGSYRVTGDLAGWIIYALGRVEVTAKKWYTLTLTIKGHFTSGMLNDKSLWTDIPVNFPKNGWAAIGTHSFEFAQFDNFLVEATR
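Fluorogenic HMU-b-Gal hydrolysis (0.1 mM final, pH 5.2 citrate-phosphate with 1 mg/mL sodium taurocholate; carbonate stop buffer) measures mutant GALC activity after compound treatment of live 145M-Twi Twitcher brain cells stably carrying human GALC-G270D, with wild-type GALC line alongside; activation sought.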
NLuc saturating – counter-screen for PMP22 expression modulators: NanoLuc inhibition, saturating substrate | Potency, µM (top dose mostly 57.5 µM), most hits filed as inhibitors | shares compounds with PMP22 txn | Secreted NLuc enzyme (filtered S16 cell medium), Nano-Glo luminescence | hit rate 4% among 690
NLuc Km counter – inhibits NanoLuc under Km conditions, PMP22 counter-screen; Potency, µM (doses to about 57.5 µM), most hits filed as inhibitors; hit rate 5% among 690; shares compounds with PMP22 txn; secreted NLuc enzyme, coelenterazine luminescence, Km conditions
FLuc ctr PMP22 – counter-screen for PMP22 expression modulators: firefly luciferase inhibition; 690 tested, under 10 active; shares compounds with PMP22 txn; purified P. pyralis FLuc, luminescence, 10 min; Potency, µM (series often up to 57.5 µM), hits mostly inhibitors
S16 viab conf – S16 Schwann cell cytotoxicity, confirmatory; shares compounds with PMP22 txn; S16 Schwann cells viability, CellTiter-Glo ATP luminescence, 24 h; Potency, µM (top dose mostly 57.5 µM), actives largely listed as cytotoxic; hit rate 7% among 690
PMP22 txn cnf – PMP22 transcription modulation, confirmatory | S16 Schwann cells Pmp22-F2sN, dual luciferase, 24 h | Potency, µM (titrated, usually from 57.5 µM), most hits filed as inhibitors | hit rate 22% among 690 | AID 1508646 | shares compounds with PMP22 txn; active means clear falling dose curves in both reporters; inconclusive means both reporters move, but less clearly or upward; inactive means either reporter flat; the % is the FLuc reporter signal
PMP22 HiBiT cnf – rat PMP22 protein level modulation, confirmatory; shares compounds with PMP22 txn; S16 Schwann cells Pmp22-HiBiT, luminescence, 48 h; Potency, µM (series often up to 27.9 µM), usual class: inhibitors; 95 tested, under 10 active; AID 1508647
Each line names hits and unclear results; the compound was inactive in the other large screens (follow-up assays come after a bar, where shown). Unless noted, the call rests on the fitted dose curve; in most records, active means well fitted curve in the direction sought with a large enough effect; inconclusive means small, poorly fitted or top-dose-only effect, or another doubt; inactive means no such curve, though single readings can be large; an effect the other way counts as inactive or inconclusive.

Cc1ccc(Nc2c3c(nc4ccccc24)CCC3)cc1F	PMP22 txn 15.8µM | NLuc saturating inactive | NLuc Km counter inconclusive | FLuc ctr PMP22 inactive | S16 viab conf inactive | PMP22 txn cnf inconclusive
Cc1ccc(NC(=O)Cn2c(=O)n(Cc3ccccc3)c(=O)c3c(C)c(C(=O)N(C)C)sc32)c(C)c1	S16 F2sN tox inconclusive
O=C(NCCCN1CCN(c2ccc(F)cc2)CC1)c1cc2c(Cl)nc3ccccc3c2s1	PMP22 txn 14µM | NLuc saturating inactive | NLuc Km counter inactive | FLuc ctr PMP22 inactive | S16 viab conf inactive | PMP22 txn cnf inconclusive | PMP22 HiBiT cnf inactive
Cc1c(C(=O)OC2CCC(C)CC2)[nH]c2c1C(=O)CC(c1ccccc1Cl)C2 (stereo not given)	mTORC1 inh inconclusive, PMP22 txn 10.1µM | NLuc saturating inconclusive | NLuc Km counter inactive | FLuc ctr PMP22 inactive | S16 viab conf inactive | PMP22 txn cnf inactive
COc1ccc(Br)cc1CN1C(=O)c2ccccc2C1C(=O)NC1CCCCCC1 (stereo not given)	none
COc1ccc(N2CCN(C(CNC(=O)CC(C)C)c3ccc4c(c3)OCO4)CC2)cc1 (stereo not given)	none
COC(=O)c1c(-c2ccc(Cl)cc2)noc1N1CCN(c2cc(C)ccc2C)CC1	S16 F2sN tox inconclusive, mTORC1 inh inconclusive, PMP22 txn 5.6µM | NLuc saturating inactive | NLuc Km counter inactive | FLuc ctr PMP22 inactive | S16 viab conf inconclusive | PMP22 txn cnf 17µM | PMP22 HiBiT cnf inconclusive
O=C(NCCSc1c(-c2ccc(Cl)cc2)[nH]c2ccccc12)c1ccc(S(=O)(=O)N2CCOCC2)cc1	S16 F2sN tox inconclusive
CC(=O)c1cccc(Nc2nc(-c3cccc(C)c3)nc3ccccc23)c1	S16 F2sN tox inconclusive, mTORC1 inh inconclusive, PMP22 txn inconclusive
CCc1ccc(CN(C(=O)c2cc(=O)c3ccc(C)cc3o2)C2CCS(=O)(=O)C2)cc1 (stereo not given)	none
Cc1ccc(C)c(N2CCN(CCCNc3ncnc4onc(-c5ccc(Cl)cc5)c34)CC2)c1	none
CCN(CC)S(=O)(=O)c1ccc2c(c1)N(CC(=O)NCCCN1CCN(c3cc(Cl)ccc3C)CC1)C(=O)CO2	S16 F2sN tox inconclusive, mTORC1 inh inconclusive, PMP22 txn 20µM | NLuc saturating inactive | NLuc Km counter inactive | FLuc ctr PMP22 inactive | S16 viab conf inconclusive | PMP22 txn cnf inconclusive
COc1cccc(/C=C/c2nc3ccccc3c(=O)n2-c2ccc(C)c(C)c2)c1OC	S16 F2sN tox inconclusive, PMP22 txn inconclusive
COC(=O)c1c(-c2ccc(Cl)cc2)noc1N1CCN(c2ccc(C)cc2C)CC1	S16 F2sN tox inconclusive, PMP22 txn 10µM | NLuc saturating inactive | NLuc Km counter inactive | FLuc ctr PMP22 inactive | S16 viab conf inconclusive | PMP22 txn cnf 19µM
CCn1c(=O)cc(OCC(=O)N2CCN(c3ccc(OC)cc3)CC2)c2ccccc21	none
COc1ccccc1-c1nc2c(c(SCC(=O)Nc3ccccc3F)n1)Cc1c(CO)cnc(C)c1O2	PMP22 txn inconclusive
Cn1cc(CN(C(=O)Nc2ccc(Cl)c(Cl)c2)C2CCCCC2)c2ccccc21	none
CCCOc1ccc(CN(C(=O)Cc2coc3ccc(CC)cc23)C2CCS(=O)(=O)C2)cc1 (stereo not given)	none
Cn1c(=O)c2cc(C(=O)NCCCN3CCN(c4cccc(Cl)c4)CC3)sc2c2ccccc21	none
CCN(CC)S(=O)(=O)c1ccc(C(=O)NCCSc2c(-c3ccc(OC)cc3)[nH]c3ccccc23)cc1	PMP22 txn 3µM | NLuc saturating inactive | NLuc Km counter inactive | FLuc ctr PMP22 inactive | S16 viab conf inactive | PMP22 txn cnf inactive
O=C(NCCCN1CCN(c2ccc(F)cc2)CC1)c1ccc2nc(Cc3ccccc3)oc2c1	PMP22 txn 16µM | NLuc saturating inactive | NLuc Km counter inactive | FLuc ctr PMP22 inactive | S16 viab conf inactive | PMP22 txn cnf inconclusive
CCOC(=O)c1ccc(NC(=O)c2oc(=O)c3ccccc3c2-c2ccccc2)cc1	none
COc1cc(OC)c(OC)cc1/C=C/c1nc2cc3ccccc3cc2c(=O)n1-c1ccc(F)cc1F	S16 F2sN tox inconclusive, PMP22 txn 9.46µM | NLuc saturating 3.06µM | NLuc Km counter 2.17µM | FLuc ctr PMP22 inconclusive | S16 viab conf inactive | PMP22 txn cnf inactive
CCc1ccccc1NC(=O)C(=O)NCCc1sc(-c2cccc(F)c2)nc1C	PMP22 txn inconclusive
CSc1ccc(CCNC(=O)c2csc3c2CCCCC3)cc1	none
COc1ccc(-c2noc(-c3ccc(NCc4ccccc4OC)c([N+](=O)[O-])c3)n2)cc1	none
Cn1cc(CN(C(=O)Nc2ccccc2)C2CCCCC2)c2ccccc21	S16 F2sN tox inconclusive, PMP22 txn 9.46µM | NLuc saturating inconclusive | NLuc Km counter inconclusive | FLuc ctr PMP22 inactive | S16 viab conf inactive | PMP22 txn cnf inconclusive
CCOc1ccc(NC(=O)c2cc3sc(Cl)cc3n2CC)cc1	PMP22 txn 11.9µM | NLuc saturating inactive | NLuc Km counter inactive | FLuc ctr PMP22 inactive | S16 viab conf inactive | PMP22 txn cnf inconclusive
COc1ccc(-n2c(=O)c3c(c4cc(OC)ccc4n3C)n(Cc3ccc(F)cc3Cl)c2=O)cc1	GALC G270D up inconclusive
CC(=O)c1cccc(Nc2nc(-c3ccccc3Cl)nc3ccccc23)c1	PMP22 txn 10.6µM | NLuc saturating 5.44µM | NLuc Km counter 0.863µM | FLuc ctr PMP22 inactive | S16 viab conf inactive | PMP22 txn cnf inactive
Cc1cccc(C)c1Nc1sc(C(=O)c2ccccc2)c(N)c1S(=O)(=O)c1ccccc1	PMP22 txn 6.7µM | NLuc saturating inactive | NLuc Km counter inactive | FLuc ctr PMP22 inactive | S16 viab conf inactive | PMP22 txn cnf inconclusive

Screens as filed in PubChem.
